Screening results (PubChem)
TGFb SMAD3 inh – qHTS for Inhibitors of TGF-b; 1.2% of 410,000 active; Potency, µM (highest dose often 46.1 µM), for the others: at the highest dose activity, negative = inhibition, most hits filed as inhibitors; AID 588855, 2011; HepG2 CAGA-GFP TGF-b/SMAD3 reporter, GFP fluorescence, 18 h; TGF-beta stimulated, 500 pg/mL final; note: potency is the fitted concentration of half-maximal effect; % is set by controls: 0 for no effect and ±100 for the full control effect; nearly all actives have a fitted effect of over 65% in size
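HEPG2 CAGA-GFP, 1000 cells/well; 2 h settle, 37 C; cpd via pin tool; TGF-b 500 pg/mL final; 18 h, 37 C; GFP imaging ex488/em500-530; %Activity normalised to -TGF-b and +DMSO controls; CRC fit, curve class.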
HT1080NT lethal – qHTS for induction of synthetic lethality in tumor cells producing 2HG: qHTS for the HT-1080-NT fibrosarcoma cell line. HT-1080-NT fibrosarcoma viability, CellTiter-Glo ATP luminescence, 48 h. 1.6% of 360,000 active. Potency, µM (top dose mostly 46.1 µM), for inactives: at the highest dose activity, negative = less viability, most hits filed as cytotoxic;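 note: NT is the 2HG producing partner of a matched IDH1 knockdown line; potency is the fitted concentration of half-maximal effect; 0% = DMSO-treated cells and -100% = media-only wells without cells; nearly all actives have a fitted effect of over 55% in size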
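HT-1080-NT fibrosarcoma cells (2HG-overproducing), 750 cells/well in RPMI with 5% FBS, dosed after 2 h and incubated 48 h at 37C. CellTiter-Glo luminescence normalized to DMSO and no-cell wells; concentration-response curves fitted and classed.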
HepG2 viability – qHTS for Inhibitors of TGF-b: Cytotox Counterscreen. HepG2 CAGA-GFP viability, ATP luminescence, 18 h. Potency, µM (doses to about 46.1 µM), for inactives: top-dose activity change, negative = cytotoxicity, hits mostly cytotoxic. 0.76% of 410,000 active. AID 588856, 2011; note: potency is the fitted concentration of half-maximal effect
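CellTiter-Glo luminescence gave cytotoxicity after 18 hours at 37 degrees C. The cells were HepG2 CAGA-GFP in 1% FBS DMEM, stimulated with 500 pg/mL TGF-beta after compound addition. %Activity was normalised to no-cell wells (complete cell-killing) and DMSO (no toxicity), and curves were fitted and classified.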
HT1080 IDH1KD tx – qHTS for induction of synthetic lethality in tumor cells producing 2HG: qHTS for the HT-1080-IDH1KD cell line; HT-1080 IDH1 knockdown viability, ATP luminescence, 48 h; Potency, µM (titrated, usually from 46.1 µM), for inactives: top-dose activity, negative = toxicity, actives largely listed as cytotoxic; 2% of 360,000 active;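 note: potency is the fitted concentration of half-maximal effect; 0% = DMSO wells and -100% = cell-free medium wells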
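HT-1080-IDH1KD cells (IDH1 knocked down), 750/well in RPMI with 5% FBS, treated with compound 48 h at 37 degrees C. Viability by CellTiter-Glo luminescence, normalised to DMSO and no-cell wells; concentration-response curves classed.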
Giardia kill – Small Molecules that selectively kill Giardia lamblia: qHTS; activity change, % at 7.66 µM, hits read low; Giardia lamblia trophozoite viability; AID 540267, 2011; 0.15% of 340,000 active; in the data active = activity change below about -80%; inconclusive = between about -30% and that limit;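 note: parasites exposed to compound for two days anaerobically before the ATP read; % is set by controls: 0 for no effect and ±100 for the full control effect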
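Giardia trophozoites, 100 cells per well, were exposed to compounds for 48 hrs at 37 deg C under anaerobic conditions; viability was then read as ATP content by bioluminescence after 15-30 min at room temperature.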
IL1B secr inh – qHTS for Inhibitors of Inflammasome Signaling: IL-1-beta AlphaLISA Primary Screen | THP-1 LPS/ATP IL-1B secretion, AlphaLISA, 16 h; hits give low values | activity change, % at 57.5 µM | 4.7% of 360,000 active; in the data active = activity change below about -50%; inconclusive = mostly about -30% to -49%; note: % is set by controls: 0 for no effect and ±100 for the full control effect
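Secreted IL-1B measured by AlphaLISA bead assay after 16 h compound exposure of THP-1 cells; compounds (final up to 57.5 uM) added 1 h before LPS (250 ng/mL) and ATP (1.25 mM) stimulation; lower signal means less secretion.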
Numbers without * were called inactive; u = inconclusive; x = no result shown. Hits are enriched below; roughly 6.5% of the tested compounds scored in any of these assays. Unless noted, calls come from the whole dose curve; as a rule, active = well fitted curve in the direction sought with a large enough effect; inconclusive = small, poorly fitted or top-dose-only effect, or another doubt; inactive = no such curve, though single readings can be large; an effect the other way counts as inactive or inconclusive.

SMILES	TGFb SMAD3 inh	HT1080NT lethal	HepG2 viability	HT1080 IDH1KD tx	Giardia kill	IL1B secr inh
CCc1c(C)c2ccccc2[nH]c1=O	11.1%	x	-4.1%	x	x	x
CCOc1ccccc1N1CC(C(=O)N2CCN(Cc3ccc(C#N)cc3)CC2)CC1=O (stereo unspecified)	-4.6%	0.0%	3.6%	-3.3%	-1.4	-4.8
CCOC(=O)CN(C(=O)CSc1nnc2c(n1)[nH]c1ccc(OC)cc12)c1ccc(F)cc1	u	-18.9%	1.4%	-7.5%	-3.6	-58.8*
Cc1cc(C(=O)Nc2ccc(Cl)cc2)c2ccccc2n1	-0.2%	-20.9%	-18.1%	-29.4%	-12.9	1.3
COc1cc(OC)c(OC)cc1/C=C1\CCC(C2CCCC2)C1=O (stereo unspecified)	1.1%	-1.2%	-30.1%	-17.4%	8.7	-50.7*
COc1cccc2cc(C(C)N(CCCN3CCOCC3)C(=S)Nc3cc(C)ccc3C)oc12 (stereo unspecified)	3.2%	-8.1%	-19.0%	-0.6%	-3.8	2.9
CCC(=O)Nc1ccc(NC(=O)CSc2nc3cc4c(cc3cc2C)CCC4)cc1	0.5%	-2.8%	-7.3%	-10.2%	-6.0	-15.0
COc1ccc(/C=C/C(=O)Nc2ccccc2)cc1OC	-3.5%	u	6.5%	12.6%	-7.1	u
O=C(CN1CCCCCC1)N/N=C/c1ccc2ccccc2c1	8.7%	u	-24.3%	10.3%	-28.8	-2.5
COc1ccc(C(=O)/C(=C\c2ccco2)N2C=CC=CC2=C(C#N)C#N)cc1	3.55µM*	u	-50.0%	2.91µM*	1.7	-95.9*
Cc1ccc(CCNC(=O)C2CCN(C(=O)c3sccc3-n3cccc3)CC2)cc1	5.2%	3.9%	-10.6%	-2.4%	3.4	-12.4
O=c1[nH]c(C2CCN(S(=O)(=O)/C=C/c3ccccc3)CC2)nc2c1nnn2Cc1ccc(F)cc1	-29.9%	u	3.1%	-26.2%	9.6	-54.5*
Cc1cc(C)c(CSc2ncc(-c3ccc([N+](=O)[O-])cc3)[nH]2)c(C)c1	u	u	-9.2%	25.9µM*	-3.3	-59.4*
Nn1c(SCC(=O)Nc2cccc(S(N)(=O)=O)c2)nnc1C1CC1	-0.5%	6.0%	-7.1%	3.1%	4.0	23.0
CN(C)CCn1cnc2c(c1=N)C(c1ccccc1)c1ccc3ccccc3c1O2 (stereo unspecified)	17.8µM*	-28.7%	-86.4%	-15.7%	u	-57.2*
CC(C)CN1CCN(Cc2cccn2-c2ccccn2)CC1CCO (stereo unspecified)	21.0%	-10.8%	13.2%	4.3%	8.2	-7.2
COc1ccc(-n2nc(C(=O)NCc3ccco3)c3c4ccccc4n(C)c3c2=O)cc1	-0.4%	-24.7%	1.3%	-5.3%	4.3	28.3
CCSc1nc2ccccc2n1C(=O)/C=C\c1ccc(OC)c(OC)c1	-26.7%	-19.5%	-3.1%	u	6.2	-96.6*
NC(CCc1ccccc1)c1csc(NC(=O)NCC2CCCCC2)n1 (stereo unspecified)	u	16.4µM*	-101.6%	u	x	u
CCN(CC)CCCNc1nc(-n2nc(C)cc2C)nc2sc3c(c12)CC(C)(C)OC3	-3.8%	u	-34.9%	u	9.1	-57.0*
